Test results published in PubChem BioAssay (NCATS).
Records with an inconclusive call do not appear. Activity calls are given as the source filed them. The call rests on the fitted dose curve; in most records, active means well fitted curve in the direction sought with a large enough effect; inconclusive means small, poorly fitted or top-dose-only effect, or another doubt; inactive means no such curve, though single readings can be large; an effect the other way counts as inactive or inconclusive.

Tests used:
[1] = target: Rap guanine nucleotide exchange factor 3 (Homo sapiens) (UniProt O95398); assay: Confirmatory qHTS for agonist of cAMP-regulated guanine nucleotide exchange factor 3 (EPAC1) (AID 1645881);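 further: EPAC1 catalysed release of BODIPY-GDP from Rap1B seen as fluorescence loss; 100% = effect of cAMP agonist control; nearly all actives have a fitted effect of over 75% in size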
Rap guanine nucleotide exchange factor 3 (Homo sapiens), sequence (O95398 whole entry, looked up): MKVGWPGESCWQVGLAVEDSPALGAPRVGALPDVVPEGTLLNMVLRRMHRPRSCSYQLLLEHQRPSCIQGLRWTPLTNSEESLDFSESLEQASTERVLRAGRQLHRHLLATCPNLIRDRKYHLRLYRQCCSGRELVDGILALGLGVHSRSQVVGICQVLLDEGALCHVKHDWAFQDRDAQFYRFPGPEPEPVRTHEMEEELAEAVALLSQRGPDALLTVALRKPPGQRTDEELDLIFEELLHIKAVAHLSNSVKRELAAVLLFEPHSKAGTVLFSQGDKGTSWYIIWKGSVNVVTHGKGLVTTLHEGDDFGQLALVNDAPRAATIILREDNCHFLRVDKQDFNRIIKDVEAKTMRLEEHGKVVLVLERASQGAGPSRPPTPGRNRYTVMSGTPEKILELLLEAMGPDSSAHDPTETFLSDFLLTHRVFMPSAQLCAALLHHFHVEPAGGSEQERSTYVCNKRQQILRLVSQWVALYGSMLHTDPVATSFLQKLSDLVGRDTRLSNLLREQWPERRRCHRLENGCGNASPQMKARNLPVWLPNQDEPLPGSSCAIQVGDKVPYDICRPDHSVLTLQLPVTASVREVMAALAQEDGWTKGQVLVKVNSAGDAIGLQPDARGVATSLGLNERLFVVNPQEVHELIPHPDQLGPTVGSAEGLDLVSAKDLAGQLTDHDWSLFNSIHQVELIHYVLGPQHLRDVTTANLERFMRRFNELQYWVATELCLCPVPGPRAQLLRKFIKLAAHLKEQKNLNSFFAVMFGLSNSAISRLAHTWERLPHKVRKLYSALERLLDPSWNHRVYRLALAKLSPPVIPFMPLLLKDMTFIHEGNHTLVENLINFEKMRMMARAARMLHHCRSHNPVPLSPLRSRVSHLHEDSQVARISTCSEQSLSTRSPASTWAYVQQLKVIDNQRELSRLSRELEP

[2] = target: Rap guanine nucleotide exchange factor 4 (Homo sapiens) (UniProt Q8WZA2); assay: Confirmatory qHTS for agonist of cAMP-regulated guanine nucleotide exchange factor 4 (EPAC2) (AID 1645884);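 further: nucleotide exchange releases bodipy-GDP from Rap1 and this lowers its fluorescence; on the % scale 0 is the no-effect control and ±100 the full control effect; nearly all actives have a fitted effect of over 65% in size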
Rap guanine nucleotide exchange factor 4 (Homo sapiens), sequence (Q8WZA2 whole entry, looked up): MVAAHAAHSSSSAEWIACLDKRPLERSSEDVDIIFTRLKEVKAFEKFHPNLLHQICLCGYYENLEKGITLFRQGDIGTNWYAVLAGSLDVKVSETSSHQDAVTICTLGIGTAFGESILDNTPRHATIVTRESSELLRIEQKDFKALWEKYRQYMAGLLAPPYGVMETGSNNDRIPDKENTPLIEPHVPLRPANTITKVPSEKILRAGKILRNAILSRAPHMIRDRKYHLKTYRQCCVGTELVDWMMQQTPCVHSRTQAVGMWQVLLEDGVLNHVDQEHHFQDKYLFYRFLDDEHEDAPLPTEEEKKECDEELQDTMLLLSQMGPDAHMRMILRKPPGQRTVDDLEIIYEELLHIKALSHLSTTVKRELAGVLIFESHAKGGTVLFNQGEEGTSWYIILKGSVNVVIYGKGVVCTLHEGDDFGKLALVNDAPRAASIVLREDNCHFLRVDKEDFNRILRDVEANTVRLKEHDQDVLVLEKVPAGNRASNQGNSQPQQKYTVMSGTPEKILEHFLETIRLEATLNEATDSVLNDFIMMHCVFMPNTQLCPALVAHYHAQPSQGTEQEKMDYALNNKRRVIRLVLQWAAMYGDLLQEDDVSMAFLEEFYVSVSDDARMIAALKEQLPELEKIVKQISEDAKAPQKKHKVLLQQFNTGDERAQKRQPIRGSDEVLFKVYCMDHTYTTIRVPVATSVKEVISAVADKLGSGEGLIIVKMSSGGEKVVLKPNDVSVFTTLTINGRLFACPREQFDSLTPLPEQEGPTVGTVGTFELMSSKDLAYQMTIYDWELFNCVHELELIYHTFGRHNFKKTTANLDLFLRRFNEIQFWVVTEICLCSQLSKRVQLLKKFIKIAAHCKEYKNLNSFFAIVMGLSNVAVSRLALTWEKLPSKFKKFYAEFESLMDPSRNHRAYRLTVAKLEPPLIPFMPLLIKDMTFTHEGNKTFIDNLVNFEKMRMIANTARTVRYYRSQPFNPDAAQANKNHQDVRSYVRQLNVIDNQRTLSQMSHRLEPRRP

[3] = target: Rap guanine nucleotide exchange factor 4 (Homo sapiens) (UniProt Q8WZA2); assay: Confirmatory qHTS for antagonist of cAMP-regulated guanine nucleotide exchange factor 4 (EPAC2) (AID 1645885); further: nearly all actives have a fitted effect of over 25% in size; further: potency means the concentration at half of the fitted maximal effect
[4] = target: Rap guanine nucleotide exchange factor 3 (Homo sapiens) (UniProt O95398); assay: Counterscreen qHTS for agonist of cAMP-regulated guanine nucleotide exchange factor 3 (EPAC1) (AID 1645889); further: % of control where 0% means no effect; nearly all actives have a fitted effect of over 40% in size
In short: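 Rap1B–BODIPY-GDP (250 nM) with 50 uM GDP; compounds pin-transferred to 9.74 nM–152 uM final (activator) or from 7.32 nM upwards (inhibitor). Fluorescence Ex/Em 480/540 nm read at 5 and 30 min, then after adding cAMP or buffer, at room temperature.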

CCC(C)(C)c1ccc(OCC(=O)N(C)C)c(C(C)(C)CC)c1
inactive: Potency [1] | Potency [2] | Potency [4]
active: Potency [3] 67.5 µM

Cc1cc2c(cc1C)C(c1ccccc1OC(C)C)CC(=O)N2 (stereo unspecified)
inactive: Potency [1] | Potency [2] | Potency [4]
active: Potency [3] 33.8 µM

COc1ccc(OC)c(N2C(=O)[C@@H]3C(c4ccccc4Cl)=NO[C@@H]3C2=O)c1
active: Potency [3] 6.01 µM
inactive: Potency [1] | Potency [2] | Potency [4]

CCOc1ccccc1CNC(=O)Cn1nc(C)c2c(C)n(-c3ccc(C)cc3)nc2c1=O
inactive: Potency [1] | activation [2] -0.659% [at 17.1 µM, percent relative to cAMP agonist control] | Potency [3] | activation [4] 18.3% [at 30.8 µM]

COc1ccc(N2C(=O)Cc3cc(OC)c(OC)cc3C2c2ccc(F)cc2)cc1 (stereo unspecified)
inactive: Potency [1] | Potency [2] | Potency [3] | Potency [4]

O=C(O)CCCC(=O)N1CCN(c2nc(-c3ccccc3Cl)c3cc(Br)ccc3n2)CC1
active: Potency [3] 13.5 µM
inactive: Potency [1] | Potency [2] | Potency [4]

CCc1nc2ccc(C(=O)Nc3ccc(NC(C)=O)cc3)cn2c1N(C)CCC(C)C
inactive: Potency [1] | Potency [2] | Potency [3] | Potency [4]

CCO[C@H]1OC(C(=O)NCc2ccccc2)=C[C@@H](c2ccc(C(F)(F)F)cc2)[C@@H]1CCCO
inactive: Potency [1] | Potency [2] | Potency [3] | Potency [4]

COc1ccc(N2C(=O)CSC23C(=O)N(Cc2cccc(C(F)(F)F)c2)c2ccccc23)cc1 (stereo unspecified)
inactive: Potency [1] | Potency [2] | outcome [3] inactive [at 12.7 µM] | Potency [4]

Cc1cc(-c2ccc(/C=N/n3cnnc3)o2)ccc1Cl
inactive: Potency [1] | Potency [2] | Potency [3] | Potency [4]

Nc1cc(OC(=O)c2cccs2)nn1S(=O)(=O)c1ccc(F)cc1
inactive: Potency [1] | Potency [2] | Potency [4]
active: Potency [3] 84.9 µM

CC(C)CCOP(=O)(c1ccc(N(C)C)cc1)C(O)c1c(Cl)cccc1Cl (stereo unspecified)
inactive: Potency [1] | activation [2] 13.3% [at 17.1 µM, percent relative to cAMP agonist control] | Potency [3] | activation [4] 2.73% [at 30.8 µM]

O=C(CSc1nnc(-c2cccs2)n1Cc1ccco1)Nc1ccc2c(c1)OCO2
inactive: Potency [1] | Potency [2] | Potency [3] | Potency [4]

CCCc1nc2ccc(C(=O)OC)cn2c1Cc1ccccc1C(F)(F)F
active: Potency [3] 30.1 µM
inactive: Potency [1] | Potency [2] | Potency [4]

CCC(NC(=O)c1ccccc1NC(=O)c1ccco1)C(=O)NNC(=O)c1ccc(OC)cc1 (stereo unspecified)
inactive: Potency [1] | activation [2] 0.808% [at 17.1 µM, percent relative to cAMP agonist control] | Potency [3] | activation [4] 9.27% [at 30.8 µM]

O=C(CSc1nccn1Cc1ccc(Cl)cc1)Nc1ccc2c(c1)OCO2
inactive: Potency [1] | Potency [2] | Potency [3] | Potency [4]

O=C(O)CN1C(=O)/C(=C\c2cccc(OCc3ccc(F)cc3)c2)SC1=S
inactive: Potency [1] | activation [2] 1.62% [at 17.1 µM, percent relative to cAMP agonist control] | Potency [3] | activation [4] 14.2% [at 30.8 µM]

Cc1ccnc(NC(=O)C2CCN(S(=O)(=O)c3cccc(C(F)(F)F)c3)CC2)c1
inactive: Potency [1] | Potency [2] | Potency [3] | Potency [4]

O=C(Nc1ccccc1N1CCCCC1)c1cnccn1
inactive: Potency [1] | activation [2] 0% [at 17.1 µM, percent relative to cAMP agonist control] | Potency [3] | activation [4] 21.6% [at 30.8 µM]

CCc1ccc2c(c1)NC(=O)C2(C)Cc1ccc(C(F)(F)F)o1 (stereo unspecified)
inactive: Potency [1] | Potency [2] | Potency [3] | Potency [4]

O=S(=O)(O)c1ccc(NN=Cc2ccccc2O)cc1
inactive: Potency [1] | activation [2] -8.55% [at 17.1 µM, percent relative to cAMP agonist control] | Potency [3] | activation [4] 20.1% [at 30.8 µM]

CCOP(=O)(OCC)C(Cc1ccccc1)N=C(c1ccccc1)c1ccccc1 (stereo unspecified)
inactive: Potency [1] | activation [2] 2.26% [at 17.1 µM, percent relative to cAMP agonist control] | Potency [3] | activation [4] 12.6% [at 30.8 µM]

CCn1cc(CN2CCc3c([nH]c4ccccc34)C2c2cccc(OC)c2)c(C)n1 (stereo unspecified)
inactive: Potency [1] | activation [2] -1.07% [at 17.1 µM, percent relative to cAMP agonist control] | Potency [3] | activation [4] 8.44% [at 30.8 µM]

C=CC(C)N1C(=O)S/C(=C\c2ccc(N3CCOCC3)cc2C)C1=O (stereo unspecified)
inactive: Potency [1] | Potency [2] | Potency [4]
active: Potency [3] 84.9 µM
